Experimental data reported in PubChem BioAssay (NCI).
Compounds without any hit were thinned out: in the full panel of roughly 83,000, 20% have a hit.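 Cells were grown in 96-well plates and exposed to the test compound at a single concentration for 48 hours; results are reported as percent growth, with values below 10 considered active.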 Unmarked numbers belong to inactive results. Active and inactive are the calls of the source.

How the values were obtained:
Experiment in all cases: NCI-60 one-dose screen, 48 h (100 = growth as untreated, 0 = no growth, -100 = all killed)
Details in all cases: 10 µM unless noted
[1] = tested on: NCI-H23 lung
[2] = tested on: NCI-H226 lung
[3] = tested on: NCI-H322M lung
[4] = tested on: HOP-62 NSCLC
[5] = tested on: NCI-H460 lung
[6] = tested on: HOP-92 NSCLC
[7] = tested on: NCI-H522 lung
[8] = tested on: A549/ATCC NSCLC
[9] = tested on: 786-0 renal
[10] = tested on: COLO 205 colon

| SMILES | growth [1] | growth [2] | growth [3] | growth [4] | growth [5] | growth [6] | growth [7] | growth [8] | growth [9] | growth [10] |
| --- | --- | --- | --- | --- | --- | --- | --- | --- | --- | --- |
| CC1(C)C(=O)/C(=C\c2ccccn2)C[C@]2(C)[C@H]3CC[C@@H]4[C@@H](C(=O)/C=C/c5ccccn5)CC[C@@]4(C)[C@]3(C)CC[C@@H]12 | -49.2% (active) | -33.8% (active) | 21.3% | -26.7% (active) | -36.2% (active) | -31.9% (active) | -23.3% (active) | 5.27% (active) | -69.4% (active) |  |
| CC(=O)c1c(C)[nH]c(-c2nc3ccc(N4CCN(C)CC4)cc3[nH]2)c1-c1ccc(N(C)C)cc1 | 40% | 47.4% | 40.6% | 24.6% | 53% | 33.1% | 42.1% | 40.2% | 38.7% |  |
| Oc1ccc(Nc2ccccc2)cc1 | 86% | 92.6% | 77.7% | 104% | 92.5% | 119% | 92.2% | 111% | 97.8% | 109% |
| NC1=NN(c2ccccc2)C(=O)/C1=C/c1ccc(Cl)cc1 | 98% | 99.2% | 97.8% | 95.3% | 99.1% | 91.6% | 90.6% | 98.5% | 94.4% |  |
| Clc1ccc2[nH]cc(-c3nc(-c4c[nH]c5ncccc45)cs3)c2c1 | 51.7% | 63% | 59.1% | 54.1% | 19% | 43.5% | 46.5% | 21.7% | 27.6% |  |
| COc1ccc(NC(=S)N/N=C/c2ccccc2SSCCC(=O)OC[C@H]2O[C@H](O)[C@H](O)[C@@H](O)[C@@H]2O)cc1 | 67.2% | 88.2% | 52.5% | 45.8% | 26.6% | 104% | 58.4% | 55.1% | 89.7% |  |
| CN(C)c1cccc2[nH]c(-c3[nH]ncc3Nc3ccnc(N)n3)nc12 | -45.1% (active) | -26.6% (active) | -13.6% (active) | -19.6% (active) | -32.7% (active) | -11.3% (active) | -24.6% (active) | -7.09% (active) | -58% (active) |  |
| Cc1ccc(N(CC(=O)Nc2ccc(S(=O)(=O)N3CCC(N4CCCC4)CC3)cc2)S(=O)(=O)c2ccc(Cl)cc2)cc1 | 77.6% | 64.7% | 22.5% | 67.6% | -58.5% (active) | 50.9% | 44.2% | 20.2% | -70.5% (active) |  |
| NCCn1cc(-c2nc(-c3c[nH]c4ncccc34)cs2)c2cc(F)ccc21 | 76.7% | 74.5% | 76.9% | 73.6% | 51.3% | 49.1% | 90.7% | 61.7% | 87.5% |  |
| C=C(C)[C@@H]1CC[C@]2(C(=O)O)CC[C@]3(C)[C@H](CC[C@@H]4[C@@]5(C)C/C(=C/c6cccc(I)c6)C(=O)C(C)(C)[C@@H]5CC[C@]43C)[C@@H]12 | 20.3% | 31.5% | 37.2% | 21.8% | 11.8% | 16% | 10% | 17.2% | 25% |  |
| O=C(NCN1C(=O)c2cccc3cccc(c23)C1=O)N1CCC(Cc2ccccc2)CC1 | 93.9% | 96.7% | 105% | 94% | 103% | 70% | 77.9% | 89.8% | 102% | 97.5% |
| COc1cc2[nH]c(C(=O)c3cc(OC)c(OC)c(OC)c3)c(N)c2cc1C#CC1CC1 | 50.3% | 50.2% | 52.7% | 42.1% | 13.5% | 17.2% | -4.22% (active) | 42.9% | 38.7% | 8.48% (active) |
| O=C(Nc1ccc(/C=C2\SC(=O)N(Cc3ccc(OC(F)(F)F)cc3)C2=O)cc1)c1ccc(Cl)c([N+](=O)[O-])c1 | 80.8% | 83.4% | 42.7% | 57.8% | 94.6% | 86.4% | 83% | 85% | 99.6% | 55.1% |
